Active and inactive are the calls of the source. Unless noted, how the calls were made is not given here.

For 13 compounds, z-score and composite z-score results are on record in PubChem BioAssay.

Experiment [1] is described as follows: resazurin metabolic signal in HepG2 cells – cell-based, resazurin fluorescence, 24 h, PK04 Diversity Set, profiling panel (AID 1172). Further: test concentration not given here. Particulars: HepG2 viability, higher = more signal. (In general: Alamar Blue is a resazurin reagent that responds to reducing activity.)
The nature of experiment [2]: budding yeast growth changes without added modifier – OD600, strain BY4716, 24 h, basal condition, primary screen (AID 1173). To be noted: S. cerevisiae BY4716 growth, OD600, 24 h; higher = more signal, called active from +8 up or from −8 down.
The nature of experiment [3]: viability profiling in MM1S myeloma cells – cell-based, resazurin fluorescence, basal, 24 h, PK04 Diversity Set, profiling panel (AID 1174).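 Further: MM1S multiple myeloma cell line; test concentration not given here.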 To be noted: higher = more signal, called active from +8 up or from −8 down.
Experiment [4] deals with Dihydroorotate dehydrogenase (quinone), mitochondrial (Plasmodium falciparum (isolate 3D7)) (UniProt Q08210). In words: inhibition of P. falciparum DHODH – biochemical, C-terminal His tag, absorbance 600 nm, primary screen (AID 1175).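 Further: recombinant parasite enzyme with a five histidine tag at its C terminus; test concentration not given here.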 To be noted: PfDHODH enzyme, DCIP absorbance 600 nm; higher = more signal, called active from +8 up or from −8 down.
A short description of experiment [5]: inhibition of PAO1 biofilm formation – strain PAO1, LB-PBS medium, absorbance 600 nm, primary screen (AID 1176). Further: test concentration not given here. Particulars: P. aeruginosa PAO1 growth/biofilm, A600, 12 h; higher = more signal.
Experiment [6] is described as follows: growth modulation of vineyard yeast isolate – strain RM11-1a, OD600, basal, 24 h, primary screen (AID 1177).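 Further: cultures grown under basal conditions with no added stressor; test concentration not given here.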 Particulars: S. cerevisiae RM11-1a growth, OD600, 24 h; higher = more signal, called active from +8 up or from −8 down.
Experiment [7] can be described thus: growth of efflux-deficient E. coli DRC39 – strain DRC39, OD650, 24 h, E. coli filamentation inducers, primary screen (AID 1178).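 Further: growth measured as culture turbidity by optical density at 650 nm; test concentration not given here.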 To be noted: E. coli DRC39 acrAB, higher = more signal, called active from +8 up or from −8 down.
The nature of experiment [8]: growth of efflux-deficient E. coli DRC39 – strain DRC39, OD650, 48 h, E. coli filamentation inducers, primary screen (AID 1179).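 Further: screen aims at cell division blockers that make cells filament.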 Particulars: E. coli DRC39 delta-acrAB growth, higher = more signal, called active from +8 up or from −8 down.
The nature of experiment [9]: viability profiling in RPMI8226 myeloma cells – cell-based, resazurin fluorescence, basal, 24 h, PK04 Diversity Set, profiling panel (AID 1180).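 Further: RPMI8826 multiple myeloma cell line at 5000 cells per well; test concentration not given here.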 Particulars: higher = more signal.
Experiment [10] concerns the target E3 ubiquitin-protein ligase XIAP (Homo sapiens) (UniProt P98170). Kind of experiment: small molecules binding XIAP protein – biophysical, small-molecule microarray, fluorescence 635 nm, primary screen (AID 1181).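 Further: score merges 667 nm emission and signal to noise over triplicate slides.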 Particulars: higher = more signal.

Sequence of E3 ubiquitin-protein ligase XIAP (Homo sapiens) (P98170 whole entry, looked up): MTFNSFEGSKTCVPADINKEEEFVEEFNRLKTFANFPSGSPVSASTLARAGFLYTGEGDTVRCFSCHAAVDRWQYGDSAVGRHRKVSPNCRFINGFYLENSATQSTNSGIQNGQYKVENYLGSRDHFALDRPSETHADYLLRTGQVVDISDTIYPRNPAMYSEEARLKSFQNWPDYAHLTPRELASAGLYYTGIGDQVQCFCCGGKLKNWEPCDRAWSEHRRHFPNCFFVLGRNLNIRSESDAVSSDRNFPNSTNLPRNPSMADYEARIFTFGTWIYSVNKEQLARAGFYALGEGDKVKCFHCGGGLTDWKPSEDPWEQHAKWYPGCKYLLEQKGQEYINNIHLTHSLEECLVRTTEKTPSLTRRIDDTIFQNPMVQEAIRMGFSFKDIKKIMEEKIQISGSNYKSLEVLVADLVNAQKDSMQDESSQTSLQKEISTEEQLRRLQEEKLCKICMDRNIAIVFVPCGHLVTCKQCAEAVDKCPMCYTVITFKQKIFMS
Sequence of Dihydroorotate dehydrogenase (quinone), mitochondrial (Plasmodium falciparum (isolate 3D7)) (Q08210 whole entry, looked up): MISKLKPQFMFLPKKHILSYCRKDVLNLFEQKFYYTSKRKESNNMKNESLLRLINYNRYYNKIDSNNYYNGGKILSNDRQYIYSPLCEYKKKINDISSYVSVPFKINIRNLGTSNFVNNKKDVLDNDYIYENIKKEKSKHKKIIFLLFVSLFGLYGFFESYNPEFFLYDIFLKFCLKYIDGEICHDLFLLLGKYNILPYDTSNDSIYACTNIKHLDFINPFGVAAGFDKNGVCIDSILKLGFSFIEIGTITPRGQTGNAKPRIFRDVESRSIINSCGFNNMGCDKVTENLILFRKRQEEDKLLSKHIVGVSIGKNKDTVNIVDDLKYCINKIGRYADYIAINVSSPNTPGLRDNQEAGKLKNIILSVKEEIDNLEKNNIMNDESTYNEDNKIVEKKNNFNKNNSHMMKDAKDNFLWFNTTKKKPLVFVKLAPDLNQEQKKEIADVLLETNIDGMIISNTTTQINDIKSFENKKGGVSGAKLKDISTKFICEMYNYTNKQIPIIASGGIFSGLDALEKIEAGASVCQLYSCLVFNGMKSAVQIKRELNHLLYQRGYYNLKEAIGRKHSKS

For the compound `CC(C)(C)N1C(=O)[C@H]2[C@H]3[C@H](O)[C@H](O)CC(=NOCc4ccccc4)[C@@H]3CC[C@H]2C1=O`, the z-score in [1] is -1.74; in experiment [2], -0.245 (inactive); in [3], -0.637 (inactive); in [5] it was 0.246 (inactive); in experiment [6], -2.23 (inactive); in [7], -0.474 (inactive). Besides, the results for the z-score in experiment [8] and in experiment [9] were -0.0278 (inactive) and -1.34, respectively. For the same compound, the values for the composite z-score in experiment [4] and in [10] were -1.36 (inactive) and -0.0735, respectively.

On to `CC(C)=C1C(=O)C(c2ccccc2)=C2CN3C(=O)N(CCc4ccccc4)C(=O)[C@]3(Cc3ccc(F)cc3)[C@H]21`, for which the z-score in experiment [1] is -1.22; in [2], 0.255 (inactive); in experiment [3], -1.53 (inactive); in experiment [5], 1.4 (inactive); in experiment [6] it was 0.223 (inactive); in experiment [7] it was -0.933 (inactive). The results for the z-score in [8] and in experiment [9] were -0.853 (inactive) and -0.942, respectively. Also, the composite z-score in [4] is -0.0278 (inactive); in experiment [10] it was -0.02.

In the case of `Cc1cc2c(nc1C)CCCN2CC(C)ON=C1[C@H]2CCn3c(=O)n(-c4ccccc4)c(=O)n3[C@H]2[C@H](O)[C@@H]2O[C@H]12` (stereo not given in full), the z-score was -0.942 in experiment [1]; -0.286 (inactive) in experiment [2]; -0.222 (inactive) in experiment [3]; 0.381 (inactive) in [5]; -0.488 (inactive) in experiment [6]; -1.05 (inactive) in experiment [7]. The z-score in experiment [8] is -1.98 (inactive); in [9], -0.745. The composite z-score in experiment [4] is -0.153 (inactive); in experiment [10], 0.0483.

Regarding `O=C1C[C@]2(c3ccc([N+](=O)[O-])cc3)C(=O)N(CCN3CCOCC3)c3cc(CO)ccc3[C@H]2N1CC12CC3CC(CC(C3)C1)C2`, the z-score in experiment [1] is -0.0113; in experiment [2] it was -0.0207 (inactive); in [3], 0.639 (inactive); in [5], 0.277 (inactive); in [6], -0.028 (inactive); in experiment [7] it was 0.577 (inactive). For the same compound, the values for the z-score in experiment [8] and in experiment [9] were -0.0127 (inactive) and -0.391, respectively. In addition, the composite z-score in [4] was -6.92 (inactive); in [10], 0.476.

Regarding `CC(C)N1CC=CC23O[C@@H]4C=CCCOC(=O)C4[C@H]2C(=O)N(CCCCCCO)[C@@H]3C1=O` (stereo not given in full), the z-score in experiment [1] was 0.973; in experiment [2] it was 0.948 (inactive); in [3], 0.98 (inactive); in [5], 0.109 (inactive); in experiment [6], 0.638 (inactive); in [7], 0.66 (inactive). For the same compound, the z-score in experiment [8] is 0.541 (inactive); in experiment [9], 0.937. Besides, the composite z-score is -0.0439 (inactive) in experiment [4] and 0.694 in [10].

As to `COCCCNC(=O)[C@@]1(CCS(=O)(=O)c2ccccc2)N=C(c2ccc(OCCCO)cc2)O[C@H]1c1ccccc1`, the z-score is 1.62 in [1]; -0.44 (inactive) in experiment [2]; 0.745 (inactive) in experiment [3]; 0.0963 (inactive) in [5]; -0.287 (inactive) in [6]; 1.34 (inactive) in experiment [7]. For the same compound, the z-score is 0.953 (inactive) in [8] and 0.806 in experiment [9]. Also, the composite z-score in [4] is 0.514 (inactive); in [10], 0.14.

On to `C=CCN1C(=O)[C@]2(O[C@H](CCn3cc(CCO)nn3)[C@@H]([Si](C)(C)c3ccc(OC)cc3)[C@@H]2C)c2cc(N3CCOC3=O)ccc21`, for which the z-score is -0.0584 in experiment [1]; -0.528 (inactive) in experiment [2]; -0.368 (inactive) in experiment [3]; 0.614 (inactive) in experiment [5]; 0.817 (inactive) in experiment [6]; -0.815 (inactive) in experiment [7]. Besides, the values for the z-score in experiment [8] and in [9] were -1.18 (inactive) and -0.789, respectively. For the same compound, the composite z-score is -0.173 (inactive) in experiment [4] and -0.124 in [10].

`CCOc1ccc(N2C(=O)/C(=C/C=C/c3ccccc3OC)S(=O)(=O)C2c2cccc([N+](=O)[O-])c2)cc1` (stereo not given): the z-score in experiment [1] was 1.28; in [2] it was -1.52 (inactive); in [3], -2.33 (inactive); in experiment [5], 1.07 (inactive); in experiment [6], -1.44 (inactive); in [7], 0.777 (inactive). Besides, the z-score in experiment [8] was 0.765 (inactive); in experiment [9], -0.548. Further, the composite z-score in [4] was -1.74 (inactive); in experiment [10], 0.0264.

For the compound `CCOC(=O)[C@H](CC(C)C)NC(=O)CCC1CC(OC(=O)NCc2cccc3ccccc23)CC2(CCCC(COC(=O)NCCN3CCOCC3)O2)O1` (stereo not given in full), the z-score in [1] is 1.29; in experiment [2], -0.996 (inactive); in experiment [3], 1.09 (inactive); in experiment [5], 0.131 (inactive); in experiment [6] it was -0.613 (inactive); in [7], -0.404 (inactive). Also, the values for the z-score in experiment [8] and in [9] were -0.88 (inactive) and 1.19, respectively. For the same compound, the values for the composite z-score in experiment [4] and in [10] were -0.247 (inactive) and -0.0143, respectively.

As to `COC(=O)C1(C)C=C2C(=C(c3ccccc3)C(=O)C2C)CN1` (stereo not given), the z-score in [1] is -1.44; in [2], 0.558 (inactive); in experiment [3], -1.71 (inactive); in experiment [5], 1.38 (inactive); in experiment [6], 0.376 (inactive); in experiment [7], -0.632 (inactive). Besides, the figures for the z-score in [8] and in [9] were -0.348 (inactive) and -2.05, respectively. In addition, the composite z-score in experiment [4] is -0.784 (inactive); in [10] it was 0.359.

In the case of `COCCOC(=O)N1C(=O)[C@@]2(c3cc(C#Cc4ccc(OC)cc4)ccc31)[C@H](C(=O)N1CCN(c3ncccn3)CC1)[C@H]1C(=O)O[C@H](c3ccccc3)[C@H](c3ccccc3)N1[C@@H]2c1ccc(OCCO)cc1`, the z-score in experiment [1] is 0.254; in experiment [2], 1.89 (inactive); in experiment [3], 0.468 (inactive); in experiment [5], 3.21 (inactive); in experiment [6], 3.06 (inactive); in [7], 0.178 (inactive). The figures for the z-score in experiment [8] and in [9] were -0.0435 (inactive) and -0.0737, respectively. Also, the figures for the composite z-score in experiment [4] and in experiment [10] were -1.62 (inactive) and -0.337, respectively.

For `O=C1[C@H]2[C@H]3[C@H](O)[C@H](O)CC(=NO[C@@H]4O[C@H](CO)[C@@H](O)[C@H](O)[C@H]4O)[C@H]3CC[C@H]2C(=O)N1C1CCCCC1`, the z-score in experiment [1] is 0.241; in experiment [2], 0.205 (inactive); in experiment [3], -0.655 (inactive); in experiment [5] it was -0.613 (inactive); in experiment [6], -0.629 (inactive); in experiment [7], 0.411 (inactive). Further, the results for the z-score in [8] and in [9] were 0.232 (inactive) and -0.815, respectively. For the same compound, the figures for the composite z-score in experiment [4] and in experiment [10] were 0.26 (inactive) and 0.155, respectively.

As to `CCOC(=O)C1=CC[C@H]2C(=O)N(CC)C(=O)[C@@H]12`, the z-score was 0.507 in experiment [1]; 1.31 (inactive) in experiment [2]; 0.293 (inactive) in experiment [3]; 0.0236 (inactive) in experiment [5]; 1.38 (inactive) in experiment [6]; -0.0583 (inactive) in experiment [7]. Moreover, the z-score in experiment [8] was -0.196 (inactive); in [9] it was 0.667. Further, the composite z-score was 0.467 (inactive) in experiment [4] and -0.311 in [10].
